Experimental data: PubChem BioAssay (NCATS)
Values joined by “and” are separate entries in the source; they are usually repeats but may differ in a detail not shown here. Identical values can stand only once. Records with an inconclusive call do not appear. A number with no mark means an inactive call. Active and inactive are the calls of the source. Calls come from the whole dose curve; as a rule, active = well fitted curve in the direction sought with a large enough effect; inconclusive = small, poorly fitted or top-dose-only effect, or another doubt; inactive = no such curve, though single readings can be large or run the other way. Where a SMILES comes first, the peptide text is derived from it. [ ]: non-standard residue; d: D form. pGlu = O=C1CC[C@@H](C(=O)O)N1

Experiment: qHTS Assay for Identifying Gametocytocidal Compounds (AID 743244);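 for max response: actives lower the fluorescent signal which means gametocytes are killed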
Details: P. falciparum 3D7 stage III-V gametocytes, alamarBlue, 72 h; max response: stronger effect = lower value
Outline: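 P. falciparum 3D7 stage III–V gametocytes (20,000 cells/well) were exposed to compounds for 72 h at 37 °C, 5% CO2. AlamarBlue was then added for 24 h; decreased resorufin fluorescence (Ex 525/Em 598 nm) indicated loss of viability.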
% is set by controls: 0 for no effect and ±100 for the full control effect; potency is the fitted concentration of half-maximal effect.

SMILES | max response | Potency
COc1ccc([C@@H]2CC(=O)c3c(O)cc(O[C@@H]4O[C@H](CO[C@@H]5O[C@@H](C)[C@H](O)[C@@H](O)[C@H]5O)[C@@H](O)[C@H](O)[C@H]4O)cc3O2)cc1O | 22.8% | 
CNC(=O)C[C@@H](N)C(=O)N[C@@H](C(=O)N[C@@H]1C(=O)N2[C@@H]1SC(C)(C)[C@@H]2C(=O)O)c1ccc(O)cc1 | -4.28% | 
O=C(O)c1ccc(NC2OC[C@@H](O)[C@H](O)[C@H]2O)cc1 (some centres not stated) | -2.1% | 
CC(O)CN(C)C (configuration not stated) | -6.61% | 
OCC1(CO)COC(C(Cl)(Cl)Cl)OC1 | 24.4% | 
CCN(CC)C(=O)c1cccnc1 | -8.37% | 
O=C(O)Cc1nn(Cc2ccc(Br)cc2F)c(=O)c2ccccc12 | -4.01% | 
O=C(O)/C=C/C(=O)Nc1ccc(S(=O)(=O)Nc2nccs2)cc1 | 0.278% | 
NC[C@H]1O[C@H](O[C@H]2[C@H](O)[C@@H](O[C@H]3O[C@H](CO)[C@@H](O)[C@H](N)[C@H]3O)[C@H](N)C[C@@H]2N)[C@H](N)C[C@@H]1O | -3.45% | 
CCCOC(=O)c1ccccc1O | -13% | 
CC12CCC(C1)C(C)(C)C2=O (configuration not stated) | -0.872% | 
Cc1ncc(C[n+]2csc(CCOP(=O)(O)OP(=O)(O)O)c2C)c(N)n1 | 0.908% | 
CC[C@H](CC[C@@H](C)[C@H]1CC[C@H]2[C@@H]3CC=C4C[C@@H](O)CC[C@]4(C)[C@H]3CC[C@]12C)C(C)C | 14.2% | 
O=C1CCC(=O)N1CO | -5.34% | 
CC[C@H](C)[C@@H]1NC(=O)[C@H](Cc2ccc(O)cc2)NC(=O)[C@@H](N)CSSC[C@@H](C(=O)N2CCC[C@H]2C(=O)N[C@@H](CC(C)C)C(=O)NCC(N)=O)NC(=O)[C@H](CC(N)=O)NC(=O)[C@H](CCC(N)=O)NC1=O | 0.419% | 
C[N+]1(C)[C@@H]2CC(OC(=O)C(O)(c3cccs3)c3cccs3)C[C@H]1[C@@H]1O[C@@H]12 (some centres not stated) | 8.38% | 
C(=C\c1ccncc1)/c1ccccc1 | 1.05% and -0.436% | 
COc1ccc2nc(NC(=O)Nc3ccccc3)sc2c1 | -0.997% | 
Cc1ccccn1 | 2.7% | 

SMILES | max response | Potency
O=P(O)(O)OC[C@H]1O[C@](O)(COP(=O)(O)O)[C@@H](O)[C@@H]1O | 2.17% | 
CC(C)(C)NCC(O)CSc1nc(-c2ccc(C(N)=O)s2)cs1 (configuration not stated) | 20.6% | 
CC[C@H](C)[C@H](NC(=O)[C@H](Cc1ccccc1)NC(=O)[C@H](C)NC(=O)[C@H](CC(=O)O)NC(=O)[C@H](CCCCN)NC(=O)[C@H](CO)NC(=O)[C@@H]1CCCN1C(=O)[C@@H]1CCC(=O)N1)C(=O)NCC(=O)N[C@@H](CC(C)C)C(=O)N[C@@H](CCSC)C(N)=O ([pGlu]PSKDAFIGLM-NH2) | 13.3% | 
CNC(=O)c1c(I)c(C(=O)NCC(=O)Nc2c(I)c(C(=O)O)c(I)c(C(=O)NCCO)c2I)c(I)c(N(C)C(C)=O)c1I | 1.95% | 
CN(Cc1ccccc1)Cc1ccccc1 | 1.68% | 
CCCCCCCCCCCCCCCCCC(=O)OCC(C)O (configuration not stated) | 2.45% | 
C=CC[N+]1([C@H]2C[C@H]3[C@@H]4CC[C@H]5C[C@H](O)[C@@H](N6CCOCC6)C[C@]5(C)[C@H]4CC[C@]3(C)[C@H]2OC(C)=O)CCCC1 | -0.733% | 
CCC(C(=O)NC(N)=O)c1ccccc1 (configuration not stated) | 7.61% | 
Cc1c(N)nc([C@H](CC(N)=O)NC[C@H](N)C(N)=O)nc1C(=O)N[C@H](C(=O)N[C@H](C)[C@@H](O)[C@H](C)C(=O)N[C@H](C(=O)NCCc1nc(-c2nc(C(=O)NCCCCN=C(N)N)cs2)cs1)[C@@H](C)O)[C@@H](O[C@@H]1O[C@@H](CO)[C@@H](O)[C@H](O)[C@@H]1O[C@H]1O[C@H](CO)[C@@H](O)[C@H](OC(N)=O)[C@@H]1O)c1cnc[nH]1 | -1.54% and 0.24% | 
CSCCC(N)C(=O)O (configuration not stated) | -5.15% | 
CN[C@H](CC(C)C)C(=O)N[C@H]1C(=O)N[C@@H](CC(N)=O)C(=O)N[C@H]2C(=O)N[C@H]3C(=O)N[C@H](C(=O)N[C@@H](C(=O)O)c4cc(O)cc(O)c4-c4cc3ccc4O)[C@H](O)c3ccc(c(Cl)c3)Oc3cc2cc(c3O[C@@H]2O[C@H](CO)[C@@H](O)[C@H](O)[C@H]2O[C@H]2C[C@](C)(N)C(O)[C@H](C)O2)Oc2ccc(cc2Cl)[C@H]1O (some centres not stated) | 3.65% and -0.964% | 
C=N[C@@H](C(=O)N[C@@H]1C(=O)N2[C@@H]1SC(C)(C)[C@@H]2C(=O)O)c1ccccc1 | -0.476% | 
O=C(O)c1cc(N=Nc2ccc(O)c(C(=O)O)c2)ccc1O | 0.0283% | 
CCCCCc1ccc(C)cc1O | 3.19% | 
CN1CCc2c(c3ccccc3n2Cc2ccccc2)C1 | 9.99% | 
CCN(CC)C(=S)S |  | 6.31 µM (active)
CO/N=C(\C(=O)N[C@@H]1C(=O)N2C(C(=O)O)=C(C[N+]3(C)CCCC3)CS[C@H]12)c1csc(N)n1 | 15.9% | 
C[S+](C)CCC(N)C(=O)O (configuration not stated) | 3.96% | 
